# Hits are enriched below; roughly 1.8% of the tested compounds scored in any of these assays.
# PfHsp40 yeast = rescue of yeast from PfHsp40 toxicity, primary screen, S. cerevisiae, ATP luminescence; S. cerevisiae expressing PfHsp40, growth rescue; growth rescue, % at 12.5 µM; hit rate 0.68% among 340,000; AID 504582, 2011; in the data active = growth rescue above about 28%, passing the limit was not always enough; inconclusive = no clear call, values can overlap the other calls;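 also: yeast W303a lacking pdr1 and pdr3 grown in galactose medium; growth measured after three days at 30 °C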
# PriA SSB inh = inhibitors of Klebsiella pneumoniae PriA binding to SSB C-terminal tail, primary screen, biochemical, AlphaScreen. hit rate 0.6% among 430,000. PriA–SSB C-terminal tail interaction (Klebsiella pneumoniae). AlphaScreen SSBct-PriA binding, biotinylated peptide. inhibition, % at 33 µM. AID 1272365, 2023; in the data active = inhibition mostly above about 37%, no sharp cut-off; inactive = mostly below about 20%;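 also: plate controls were negative control peptide for no effect and reference peptide for full effect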
# PrPC surface inh = inhibitors of human cell surface prion protein PrPC, primary screen, cell-based, TR-FRET; Major prion protein (Homo sapiens), P04156; TR-FRET read-out; AID 720596, 2013; inhibition, % at 13.8 µM; hit rate 0.43% among 370,000; in the data active = inhibition above about 24%; also: 0% = median of the test wells and 100% = reference compound wells
# PrP UTR inh = inhibition of PrP 5' UTR reporter expression; cell-based PrP 5' UTR mRNA reporter, plate reader; inhibition, % (concentration not given with the values); hit rate 0.35% among 340,000; AID 488862, 2010; in the data active = inhibition above about 52%; also: 0 = median of the neutral control wells
# MazEF act = activators of E. coli MazEF toxin-antitoxin RNase, primary screen, biochemical, fluorescence, uHTS; Endoribonuclease toxin MazF (Escherichia coli (strain K12)), P0AE70; FAM/BHQ RNA-DNA oligo cleavage fluorescence, 5 h; activation, % at 20 µM; hit rate 0.32% among 350,000; AID 504720, 2011; in the data active = activation above about 50%
# Target sequence (P0AE70 whole entry, looked up): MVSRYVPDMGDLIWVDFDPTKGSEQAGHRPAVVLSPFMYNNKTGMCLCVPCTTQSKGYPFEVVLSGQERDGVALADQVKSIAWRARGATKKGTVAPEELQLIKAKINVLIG
# Starred values were filed as active, the others as inactive; ? = inconclusive; . = no result shown; ! = not active in a repeat.
SMILES,PfHsp40 yeast,PriA SSB inh,PrPC surface inh,PrP UTR inh,MazEF act
Cc1nc2c(ccc3nc(NC(=O)c4ccc5c(c4)OCCO5)sc32)s1,0,-1,9,-114,73*
COc1ccc(S(=O)(=O)N(CC(=O)N/N=C/c2cccs2)c2cc(C)cc(C)c2)cc1OC,48*,.,4,-6,5
COCCn1c(SCC(=O)Nc2ccc(F)cc2)nc2c([nH]c3ccccc32)c1=O,2,3,-1,-6,-8
Cc1ccc(S(=O)(=O)NN=C2CCC(C(C)(C)C)CC2)cc1[N+](=O)[O-] (centres undefined),1,-11,.,-11,115*
Oc1ccc(CSc2ncccn2)c2cccnc12,.,76*,.,.,.
Cc1ccc(CN(C)C(=O)c2cccc(S(=O)(=O)N3CCc4ccccc43)c2)cc1,-1,5,9,0,-6
Clc1cccc(CNCCNCc2cccc(Cl)c2)c1,-1,-12,0,-21,7
O=[N+]([O-])c1cc(Cl)cc(/C=N/NC(=S)Nc2ccc(S(=O)(=O)N3CCOCC3)cc2)c1O,449*,.,-7,-15,6
CCOc1ccc2nc(NC(=O)Cc3csc(NC(=O)c4ccco4)n3)sc2c1,.,-7,.,.,.
O=C(NCC1CCCO1)c1sc2ccccc2c1Cl (centres undefined),1,-24,9,-83,1
Cc1nc2ccccc2[nH]c1=O,0,-12,7,-23,-19
CCOc1cc(-c2ccc(N)c(OCC)c2)ccc1N,-1,70*,0,-9,-32
O=C(NN=Cc1ccc[nH]1)c1sc2ccccc2c1Cl,.,18,.,.,.
CCCN1CCCc2cc(CCNS(=O)(=O)c3ccc(OCC)c(F)c3)ccc21,.,39*,.,.,.
COC(=O)c1c(/N=C/N(C)C)sc2c1CCN(c1ncc(C(F)(F)F)cc1Cl)C2,2,.,1,-11,51*
O=C(OCc1ccc([N+](=O)[O-])cc1)c1cc([N+](=O)[O-])ccc1N1CCOCC1,1,14,-16,-17,1
C#CCN1C(=O)C2(C(C#N)=C(N)OC(C)=C2C(=O)OCc2ccccc2)c2ccccc21 (centres undefined),0,4,-10,-30,7
C/C(=N\NC(=O)c1ccccc1O)c1c(O)n(C2CCCCC2)c(=O)[nH]c1=O,79*,.,-3,2,1
CCCNC(=S)N1CCC(NC(=O)Nc2ccc(C)cc2)CC1,-1,-4,-9,-16,4
O=C(CSc1nccn1-c1cccc(C(=O)NCc2ccco2)c1)Nc1ccc(Cl)cc1F,.,37*,.,.,.
NC(=O)c1c(Br)n(C2OC(CO)C(O)C2O)c2ncnc(N)c12 (centres undefined),-2,-4,0,16,7
COc1ccc(C(=O)N2CCN(c3ncnc4c(-c5ccccc5)nsc34)CC2)cc1,1,-8,2,-23,4
O=C(c1ccc(N2CCOCC2)nn1)N1CCN(c2ccccn2)CC1,.,12,.,.,.
Cc1ccc(Cl)c(OC(=O)c2ccc(N3CCOCC3)c([N+](=O)[O-])c2)c1,1,45*,0,4,-2
CC12C=CC(=O)C=C1CCC1C2C(=O)CC2(C)C(=O)CCC12 (centres undefined),-1,-7,-10,-20,14
SMILES,PfHsp40 yeast,PriA SSB inh,PrPC surface inh,PrP UTR inh,MazEF act
CCc1cccc2sc(N3CCN(C(=O)c4ccc([N+](=O)[O-])o4)CC3)nc12,39*,36,.,-56,1
Cc1nc2c(=O)n(C)c(=O)nc-2n(C)n1,-1,0,25*,-7,-27
Cc1cccnc1NC(=O)CCC(=O)c1cccs1,0,-4,-3,-18,-5
Cc1nc2ccc(C(=O)NCc3ccc4c(c3)OCO4)cc2s1,589*,-6,1,-10,3
Cn1cccc1C(=O)Nc1nc(-c2ccccn2)cs1,?,85*,7,-29,8
O=S(=O)(Nc1ccc(-n2cccc2)cc1)c1ccc(F)cc1,3,17,14,9,0
CCCOCc1ccc(O)c2ncccc12,1,54*,-1,-16,-2
COc1ccc(N2CCN(C(=O)Cc3csc4nc(-c5ccc(C)cc5)cn34)CC2)cc1,.,22,.,.,.
O=[N+]([O-])c1cc([N+](=O)[O-])c2cccnc2c1Cl,.,81*,.,.,.
CCN(CC)CCC(c1cc(OC)c(OC)c(OC)c1)c1c(OC)cc(OC)c2c(C)cc(=O)oc12 (centres undefined),0,-3,-10,-7,13
O=C(Cn1ncccc1=O)N1C2CCC1CC(S(=O)(=O)c1ccccc1)C2 (centres undefined),.,88*,.,.,.
COc1cccc(-c2nnc(SCC(=O)Nc3ccc4c(c3)OCCO4)n2Cc2ccco2)c1,0,10,0,-7,6
O=C1C(c2ccccc2)=C(N2CC2)c2ccccc21,-2,41*,-40,-38,8
CSc1ncnc2c1cnn2-c1ccccc1,.,-20,.,.,.
CN(CCOc1ccccc1)c1ccc(S(=O)(=O)N2CCCCC2)cn1,4,-9,1,-14,3
Cc1cc(C)n(-c2ccc(N3CCOCC3)nn2)n1,36*,3,-8,-32,4
CCCCCCC[C@@H](C/C=C/CCC(=O)N(C)C/C(=C/Cl)C/C(=C\C(=O)N1C[C@H](O)CC1=O)OC)OC,54*,-6,0,-10,20
O=C(NC[C@@H](c1ccco1)N1CCN(c2ccc(F)cc2)CC1)c1ccco1,.,-18,.,.,.
CCc1ccccc1NC(=O)CSc1nnc(-c2ccccn2)n1Cc1ccco1,.,54*,.,.,.
Fc1ccc(CSc2nc3ccccc3[nH]2)c2ccccc12,0,-22,-11,0,54*
O=C1/C(=C/c2ccncc2)Oc2c1ccc1c2CN(Cc2ccc3c(c2)OCO3)CO1,.,-5,.,.,.
Clc1ccc(OCCCn2ccnc2)c(Br)c1,1,9,14,-28,6
CCOC(=O)CNC(=O)c1nnn2cc(-c3ccccc3OC)[nH]c(=O)c12,.,-4,.,.,.
COc1cc(CNCCc2c[nH]c3ccccc23)ccc1OCc1ccc(F)cc1,-1,40*,-11,-2,17
CC1(C)CC(=O)C2=C(C1)NC1=C(C(=O)c3ccccc31)C2c1ccc(Cl)cc1 (centres undefined),-1,36,-1,-33,10
Cc1cc2c(C)nc3ccccc3c2o1,0,-9,5,-16,-2
O=C(O)c1ccccc1Nc1ccc([N+](=O)[O-])c2nonc12,0,57*!,.,9,-3
NNS(=O)(=O)c1ccc(Sc2ccccn2)c([N+](=O)[O-])c1,0,1,-29,-34,220*
Cc1cc(/C=N/n2cnnc2)c(C)n1-c1ccc(OCc2ccc(F)cc2)cc1,103*,.,21,-30,2
O=C(CSc1nccn1-c1ccc([N+](=O)[O-])cc1)Nc1ccc(Cl)c(Cl)c1,.,36*,.,.,.
